# Experimental data taken from PubChem BioAssay AID588579 (National Center for Advancing Translational Sciences (NCATS), 2011).
# Values joined by “and” are separate entries in the source; they are usually repeats but may differ in a detail not shown here. Equal values may be shown once. About 2,200 (0.55%) of roughly 400,000 compounds were called active. Entries that show only a call come without a potency. Roughly 1% stayed inconclusive and do not appear here. This is one part of a sample in which actives are shown more often than they occur. Calls come from the whole dose curve; as a rule, active = well fitted inhibition curve with a large enough effect; inconclusive = small, poorly fitted or top-dose-only effect, or another doubt; inactive = no such curve, though single readings can be large or run the other way. Some structures have more than one record in an assay (separate samples or runs), and their calls can disagree.
# Biological target: DNA polymerase kappa (Homo sapiens) (UniProt Q9UBT6)
# Assay: qHTS for Inhibitors of Polymerase Kappa
# Settings: purified Pol kappa, fluorescent DNA synthesis assay, 10 min; series mostly up to 60.1 µM
# Experimental: The processing and repair of DNA interstrand crosslinks (ICL) in eukaryotic cells are extremely complex, potentially involving multiple DNA repair and damage tolerance pathways, including homologous recombination, nucleotide excision repair, translesion synthesis (TLS), and cell cycle checkpoints.
# To that end, in a collaboration between the Oregon Health & Science University and the NIH Chemical Genomics Center a 1536-well high-throughput screen was developed. This fluorescent screen was assayed against the NIH Molecular Libraries Small Molecule Repository (MLSMR) to discover inhibitors of Pol Kappa.
# NIH Chemical Genomics Center [NCGC]
# NIH Molecular Libraries Probe Centers Network [MLPCN]
# Assay Submitter (PI): Stephen Lloyd, Oregon Health & Science University
# Three microliters of reagents (buffer in column 3 and 4 as negative control and 10 nM Pol kappa in columns 1, 2, and 5-48) were dispensed into a 1536-well black solid-bottom plate. Compounds (23 nL) were transferred via Kalypsys pin tool equipped with 1536-pin array. The plates were then incubated for 15 min at room temperature, and 1 uL substrate (50 nM final concentration) were then added to start the reaction and kinetically read twice at 0 min and 10 min on the Viewlux reader
# Potency is the fitted concentration of half-maximal effect.
# Chain of DNA polymerase kappa (Homo sapiens) (Q9UBT6 whole entry, looked up): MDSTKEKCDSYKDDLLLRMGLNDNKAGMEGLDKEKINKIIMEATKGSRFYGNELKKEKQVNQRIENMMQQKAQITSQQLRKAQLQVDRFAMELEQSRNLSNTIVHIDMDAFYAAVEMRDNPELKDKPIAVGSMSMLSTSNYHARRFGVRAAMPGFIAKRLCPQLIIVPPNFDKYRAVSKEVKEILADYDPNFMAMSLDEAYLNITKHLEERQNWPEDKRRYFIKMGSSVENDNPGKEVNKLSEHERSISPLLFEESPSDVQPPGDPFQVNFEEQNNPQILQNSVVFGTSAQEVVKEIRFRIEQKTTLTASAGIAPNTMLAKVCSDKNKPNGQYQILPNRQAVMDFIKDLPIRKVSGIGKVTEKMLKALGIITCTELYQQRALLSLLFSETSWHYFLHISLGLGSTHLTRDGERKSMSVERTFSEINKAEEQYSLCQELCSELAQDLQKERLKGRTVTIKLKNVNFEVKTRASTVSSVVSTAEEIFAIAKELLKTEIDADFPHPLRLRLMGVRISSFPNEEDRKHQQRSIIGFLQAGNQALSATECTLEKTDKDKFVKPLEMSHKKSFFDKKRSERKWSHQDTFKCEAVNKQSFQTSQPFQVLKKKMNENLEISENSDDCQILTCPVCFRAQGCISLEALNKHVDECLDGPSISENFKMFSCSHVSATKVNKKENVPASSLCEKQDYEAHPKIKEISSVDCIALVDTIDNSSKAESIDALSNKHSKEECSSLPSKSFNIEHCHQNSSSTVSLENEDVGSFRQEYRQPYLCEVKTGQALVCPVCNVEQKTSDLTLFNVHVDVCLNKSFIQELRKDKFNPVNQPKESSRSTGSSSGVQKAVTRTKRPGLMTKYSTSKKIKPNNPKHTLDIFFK
Compound,Potency,"activity, negative = inhibition"
c1ccc(N2CC[C@@]3(CCCNC3)C2)nc1,inactive,
N#Cc1cc(Br)c(O)c(Br)c1,inactive,
N[C@H](Cc1o[nH]c(=O)c1Cl)C(=O)O,inactive,
CC(CCC(=O)O)C1CCC2C3C(O)C[C@@H]4CC(O)CC[C@@]4(C)C3CC[C@@]12C (some centres undefined),inactive,
NC[C@H](O)c1ccc(O)cc1,,-4.18% [at 12 µM] (inactive)
CC(C)(c1ccc(OC[C@@H]2CO2)cc1)c1ccc(OC[C@H]2CO2)cc1,inactive,
COc1ccc2[nH]cc(CCNCc3ccc(Br)cc3)c2c1,inactive,
CN1CCN(C(=O)O[C@@H]2c3nccnc3C(=O)N2c2ccc(Cl)cn2)CC1,inactive,
O=C1CCc2cccc3c2N1CC3,,-11.9% [at 12 µM] (inactive)
O=C1NC(=O)N(c2ccccc2)C(=O)/C1=C/c1ccc([N+](=O)[O-])s1,31.6 µM (active),
O=C1CC(=O)N(Cc2ccccc2)C(=O)N1CCCCCCN1C(=O)CC(=O)N(Cc2ccccc2)C1=O,22.4 µM (active),
CN1[C@@H]2CC[C@H]1CC(OC(=O)c1cc(Cl)cc(Cl)c1)C2 (some centres undefined),inactive,
O=C(Nc1cccc(F)c1)N1CC[C@@]2(CCCN(C(=O)Oc3ccccc3)C2)C1,inactive,
CC1=CC(=O)C2=C(C)C[C@H](O)[C@H]3[C@H](C)C(=O)O[C@@H]3C12 (some centres undefined),inactive,
CCCCCCCCc1[se]c2ccccc2c1Br,inactive,
c1ccc(CCCCN2CCC(c3ccccc3)CC2)cc1,inactive,
CC[N+](C)(CC)CCC[n+]1c(-c2ccccc2)c2cc(N)ccc2c2ccc(N)cc21,6.31 µM (active),
CN[C@@H]1C[C@H]2O[C@@](C)([C@@H]1OC)n1c3ccccc3c3c4c(c5c6ccccc6n2c5c31)C(=O)NC4,inactive,
CC(C)(O)c1[se]c2ccccc2c1I,inactive,
ClCCN(CCCl)c1ccc(C=Nc2ccc(/C=C/c3ccnc4ccccc34)cc2)cc1,inactive,
COC1CC(OC2CC[C@@]3(C=O)C4CC[C@]5(C)C(C6=CC(=O)OC6)CC[C@@]5(O)C4CC[C@]3(O)C2)OC(C)C1O (some centres undefined),inactive,
Nc1ccc(-c2ccc(N)c(N)c2)cc1N,inactive,

Compound,Potency,"activity, negative = inhibition"
CCN(CC)c1nc(C)cc(OP(=S)(OC)OC)n1,inactive,
CC(=O)OC1C2CCC3C1(CC(O)[C@@]1(O)[C@@H](CC(O)C1(C)C)[C@]3(C)O)C[C@@]2(C)O (some centres undefined),inactive,
C[C@@]12CCC3C(CC[C@@H]4CC(O)CC[C@@]34C)C1CCC2O (some centres undefined),inactive,
CN=C(NC#N)NCCSCc1nc[nH]c1C,inactive and 28.2 µM (active),
Fc1ccc(C(OCCN2CCN(C/C=C\c3ccccc3)CC2)c2ccc(F)cc2)cc1,inactive,
c1ccc(CN2CC[C@@]3(CCCNC3)C2)cc1,inactive,
C=CCSSCC=C,inactive,
CC[C@]1(O)C(=O)OCc2c1cc1n(c2=O)Cc2cc3ccccc3nc2-1,inactive,
C[C@]12O[C@H](C[C@@]1(O)C(=O)O)n1c3ccccc3c3c4c(c5c6ccccc6n2c5c31)CNC4=O,inactive,
N#CC(C#N)=Cc1cc(O)c(O)c([N+](=O)[O-])c1,2.82 µM (active),
CCCCCCCCCCCCN=C(N)N,inactive,
COc1ccc(N2C(=O)/C(=C/c3ccco3)C(=O)NC2=S)cc1,4.47 µM (active),
CN(C)C1C(=O)C(C(N)=O)=C(O)[C@@]2(O)C(=O)C3=C(O)c4c(O)cccc4[C@@](C)(O)C3C[C@@H]12 (some centres undefined),inactive,
CC(C)(C)c1ccc(CN2C(=O)CN=C(c3ccccc3)c3ccccc32)cc1,inactive,
COC([CH2][Hg])CNC(=O)c1ccccc1OCC(=O)O (centres undefined),inactive,
N[C@H](C(=O)O)c1cc(=O)[nH]o1,inactive,
C/C(=C\C=C/[C@@H](C)C(=O)O)[C@H]1CN[C@H](C(=O)O)[C@@H]1CC(=O)O,inactive,
CO[C@@H]1C[C@@H](C[C@H]2CC[C@H](C)[C@@H]([C@@H](C)C(=O)O)O2)O[C@]2(O[C@](C)([C@H]3CC[C@@](C)(C4OC([C@H]5O[C@@](O)(CO)[C@H](C)C[C@@H]5C)C[C@@H]4C)O3)C[C@H]2C)[C@@H]1C (some centres undefined),inactive,
CC[C@@H]1CN2CC[C@@H]1C[C@H]2[C@H](O)c1ccnc2ccc(OC)cc12,inactive,
CCN1C[C@]2(C)CC[C@H](O)[C@@]34[C@@H]5CC6[C@@H](OC)C[C@@](O)([C@@H]5[C@@H]6O)[C@H](C[C@@H]23)[C@H]14,,-3.02% [at 12 µM] (inactive)
CN(C)[C@@H]1C(=O)C(C(N)=O)=C(O)[C@@]2(O)C(=O)C3=C(O)c4c(O)cccc4[C@@](C)(O)C3CC12 (some centres undefined),inactive,
CCN1C[C@]2(COC)C(O)C[C@H](OC)[C@@]34C5C[C@]6(O)C(OC)C(O)[C@](OC(C)=O)(C5C6OC(=O)c5ccccc5)C(C(OC)C23)C14 (some centres undefined),inactive,

Compound,Potency,"activity, negative = inhibition"
C[C@@]12CC[C@H]3[C@@H](CC[C@]4(O)C[C@H](O)CC[C@@]34C=O)[C@]1(O)CC[C@@H]2C1=CC(=O)OC1,,-6.33% [at 12 µM] (inactive)
Cc1cc(/C=C2/C(=O)NC(=O)N(Cc3ccco3)C2=O)c(C)n1-c1ccc(C(=O)O)cc1,50.1 µM (active),
COc1ccc(C2Oc3c(I)c(OC)cc(OC)c3CC2O)cc1OC (centres undefined),inactive,
COc1cccc(N2C(=O)NC(=O)/C(=C\c3ccc([N+](=O)[O-])s3)C2=O)c1,25.1 µM (active),
CCCCC/C=C\C/C=C\C/C=C\C/C=C\CCCCCC(=O)NCCO,inactive,
NCCCCC(N)C(=O)O (centres undefined),inactive,
CO[C@H]1[C@@H](O)[C@@H](C)O[C@H](O[C@H]2[C@H](Oc3cccc4c(O)c5c(=O)oc6ccc(C)c7c(=O)oc(c34)c5c67)O[C@H](C)[C@H](O)[C@@H]2O)[C@@H]1O,35.5 µM (active),
CC(=O)[O][Sn]([c]1ccccc1)([c]1ccccc1)[c]1ccccc1,inactive,
C[C@]12CC[C@@H]3c4ccc(O)cc4C[C@@H](CCCCCCCCCS(=O)CCCC(F)(F)C(F)(F)F)C3[C@@H]1CC[C@@H]2O (some centres undefined),inactive,
Cc1c(C(=O)O)cccc1-n1c(C)cc(/C=C2\C(=O)NC(=O)N(c3ccc4c(c3)OCO4)C2=O)c1C,44.7 µM (active),
O=C(N/N=C/c1ccc([N+](=O)[O-])o1)c1cc([N+](=O)[O-])cc([N+](=O)[O-])c1O,inactive,
c1ccc2sc(SNC3CCCCC3)nc2c1,inactive,
CN(C)C[C@H]1CCCC[C@]1(O)c1cccc(O)c1,inactive,
Cc1cccc2c3c(ccc12)C1=C(C(=O)C3=O)C(C)CO1 (centres undefined),20 µM (active),
CC(C)(Cc1c[nH]c2ccc(Cl)cc12)NCCOc1ccccc1OCC1CC1,inactive,
CCCN(C/C=C/I)C1CCc2ccc(O)cc2C1 (centres undefined),inactive,
C=CCN1CCC2(C)c3cc(O)ccc3CC1[C@@H]2C (some centres undefined),inactive,
C[C@@H]1C[C@H]2CC[C@H](O2)[C@H](C)C(=O)O[C@@H](C)C[C@@H]2CC[C@@H](O2)[C@@H](C)C(=O)O[C@H](C)C[C@H]2CC[C@H](O2)[C@H](C)C(=O)O[C@@H](C)C[C@@H]2CC[C@@H](O2)[C@@H](C)C(=O)O1,inactive,
C[C@@H]1C[C@@H]2O[C@H]2/C=C\C=C\C(=O)Cc2c(Cl)c(O)cc(O)c2C(=O)O1,39.8 µM (active),
C[C@H]1C/C=C/[C@@H]2[C@@H]3O[C@]3(C)[C@@H](C)[C@H]3[C@H](Cc4ccccc4)NC(=O)[C@]32OC(=O)O/C=C/[C@](C)(O)C1=O,,-10.2% [at 12 µM] (inactive)
